Reference: the supplement of paper PMC3545927
This is one part of the list. The hit rate among all sequences tested is not known here.

Target: furin, P09958
Assay: furin cleavage Z-score vs untreated control; higher = more cleavage, active = 3.5 or more, inactive = 1 or less, 8 variable residues between constant flanks
Outline: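 Cleavage by purified furin was measured on 8-mer peptides fused to a cDNA oligonucleotide and held on magnetic beads by their N-terminus. Reactions (0.01 ml, 1:10 enzyme:substrate) ran 7.5, 15 or 30 min in 50 mM HEPES pH 7.5 with CaCl2 and NaCl. Released DNA was adapter-tagged by PCR and sequenced, with read counts giving abundance. Log counts versus furin-free reactions were lowess-adjusted and scaled by median absolute deviation to give the cleavage Z-score.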

Chain of furin, P09958 (P09958 whole entry): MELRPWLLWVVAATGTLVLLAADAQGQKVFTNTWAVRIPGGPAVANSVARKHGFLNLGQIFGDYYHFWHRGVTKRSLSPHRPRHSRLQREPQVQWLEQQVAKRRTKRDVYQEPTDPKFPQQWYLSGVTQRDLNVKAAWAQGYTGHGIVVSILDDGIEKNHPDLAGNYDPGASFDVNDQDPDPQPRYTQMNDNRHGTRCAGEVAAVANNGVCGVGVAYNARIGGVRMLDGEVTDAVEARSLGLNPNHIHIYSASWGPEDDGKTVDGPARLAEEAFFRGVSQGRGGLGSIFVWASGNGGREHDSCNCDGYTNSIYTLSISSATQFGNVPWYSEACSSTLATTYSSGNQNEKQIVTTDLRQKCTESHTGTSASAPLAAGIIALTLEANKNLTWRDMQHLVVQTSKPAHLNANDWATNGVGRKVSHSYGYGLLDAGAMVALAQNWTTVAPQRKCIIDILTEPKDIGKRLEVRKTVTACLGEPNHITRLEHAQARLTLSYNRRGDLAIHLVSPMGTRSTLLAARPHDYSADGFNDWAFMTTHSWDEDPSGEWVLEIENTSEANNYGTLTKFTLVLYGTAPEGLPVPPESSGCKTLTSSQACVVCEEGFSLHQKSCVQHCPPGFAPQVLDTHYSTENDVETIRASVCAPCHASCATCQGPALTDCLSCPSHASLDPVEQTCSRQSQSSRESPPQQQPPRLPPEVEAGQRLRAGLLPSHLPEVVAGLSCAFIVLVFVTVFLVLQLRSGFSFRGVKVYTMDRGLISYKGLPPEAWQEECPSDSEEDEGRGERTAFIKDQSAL

Sequence	furin cleavage Z-score (7.5 min)	furin cleavage Z-score (15 min)	furin cleavage Z-score (30 min)
CAYPYRLWHYAGNASASA [HC466]	-1.33 (inactive)	-2.06 (inactive)	0.263 (inactive)
CASTPCSTHLAGNASASA [HC2538]	-0.715 (inactive)	0.257 (inactive)	-0.443 (inactive)
CAYCWHYPPKAGNASASA [HC403]	1.04	0.468 (inactive)	2.44
CAHSRTIKRSAGNASASA [FS-1632]	5.07 (active)	6.15 (active)	6.19 (active)
CATTPCSYSWAGNASASA [HC1889]	-2.07 (inactive)	0.349 (inactive)	1.53
CAGPRLGVRAAGNASASA [HC181]	-1.03 (inactive)	0.21 (inactive)	-0.871 (inactive)
CAGFHRRARAAGNASASA [FS-239]	4.46 (active)	3.84 (active)	4.12 (active)
CAGNEGCGWAAGNASASA [HC204]	-0.525 (inactive)	-0.206 (inactive)	-0.116 (inactive)
CAGNRRRARAAGNASASA [FS-126]	9.62 (active)	8.76 (active)	7.27 (active)
CAQDVLKEVKAGNASASA [HC1403]	-1.57 (inactive)	-2.35 (inactive)	-1.62 (inactive)
CAITAEAAGRAGNASASA [HC1251]	0.707 (inactive)	-1.39 (inactive)	-1.45 (inactive)
CARQRRLLAAAGNASASA [FS-3042]	-1.14 (inactive)	-0.921 (inactive)	0.324 (inactive)
CARQRRGCFRAGNASASA [FS-2446]	1.29	2.53	4.76 (active)
CARQRRPTGPAGNASASA [FS-2511]	-1.58 (inactive)	-0.922 (inactive)	0.378 (inactive)
CARQRRGTGAAGNASASA [FS-2762]	3.78 (active)	4.54 (active)	4.93 (active)
CARDRRGCFAAGNASASA [FS-2253]	-0.438 (inactive)	-0.0621 (inactive)	0.916 (inactive)
CARQRRGFHHAGNASASA [FS-2365]	0.595 (inactive)	4.95 (active)	6.76 (active)
CARQRREMVAAGNASASA [FS-2589]	4.84 (active)	5.77 (active)	5.19 (active)
CANGSWHLNSAGNASASA [HC369]	-0.0133 (inactive)	2.38	0.739 (inactive)
CAHREVPCHRAGNASASA [HC2435]	-0.316 (inactive)	1.36	2.65
CAVTKLPLAVAGNASASA [HC1460]	-0.671 (inactive)	-0.455 (inactive)	0.174 (inactive)
CARTPCSGSWAGNASASA [HC1833]	-0.828 (inactive)	-0.942 (inactive)	-0.629 (inactive)
CAKYSRSYRYAGNASASA [FS-937]	-0.221 (inactive)	-0.443 (inactive)	0.667 (inactive)
CASGGPLLCPAGNASASA [HC743]	0.483 (inactive)	-0.364 (inactive)	-1.12 (inactive)
CADQERKARYAGNASASA [FS-758]	-0.446 (inactive)	0.477 (inactive)	0.913 (inactive)
CASGGRTKRYAGNASASA [FS-191]	8.8 (active)	10.7 (active)	9.18 (active)
CANKFRTKRYAGNASASA [FS-695]	9.46 (active)	8.84 (active)	7.04 (active)
CARVTAILSSAGNASASA [HC1132]	1.14	0.277 (inactive)	-0.773 (inactive)
